Records with an inconclusive call do not appear. Unmarked numbers belong to inactive results. Calls of active or inactive are those of the source. Calls follow the shape of the dose curve; as a rule, active = well fitted cell-killing curve with a large enough effect; inconclusive = small, poorly fitted or top-dose-only effect, or effect the other way; inactive = no such curve, though single readings can be large or run the other way.
% is scaled to controls: 0 for no effect and ±100 for the full control effect; potency is read from the fitted curve at half-maximal effect.

This test deals with JEG-3. The test is described as follows: Confirmatory qHTS for gynecologic anti-cancer compounds from libraries of approved drugs and bioactive compounds. Also: nearly all actives have a fitted effect of over 55% in size. Particulars: gynecologic cancer cell panel viability, ATPlite luminescence, 48 h; series mostly up to 57.6 µM. The method in brief: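 ATP-based luminescent viability (ATPlite) after 48 h drug treatment at 37 °C, 5% CO2, across 57.5 uM–0.977 nM in 1:3 steps. Cells seeded at 1,000 per well 16 h beforehand; IC50 values computed, HEK 293T as selectivity control.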
For the compound `CC(=O)c1cnc2ccc(-c3cc(Cl)c(O)c(Cl)c3)nc2c1NC1CCC(CN(C)C)CC1` (stereo not drawn), the Potency was 0.627 µM (active). The same measure, in the same setting: as for `O=C(/C=C/c1cccc(S(=O)(=O)Nc2ccccc2)c1)NO`, the figure is 1.19 µM (active); as for `CCC(=O)N1CCN(c2ccc(-n3c(=O)ccc4cnc5ccc(-c6cnc7ccccc7c6)cc5c43)cc2C(F)(F)F)CC1`, 6.27 µM (active).

For the compound `CC(Oc1cc(-n2cnc3ccc(CN4CCN(C)CC4)cc32)sc1C(N)=O)c1ccccc1C(F)(F)F` (stereo not drawn), the Potency is 1.93 µM (active). The same measure, in the same setting: the same measure for `CC(C)C[C@H](NC(=O)[C@H](CCc1ccccc1)NC(=O)CN1CCOCC1)C(=O)N[C@@H](Cc1ccccc1)C(=O)N[C@@H](CC(C)C)C(=O)[C@@]1(C)CO1`: 17.2 µM (active); for `COc1cc2c(Nc3ccc(NC(=O)c4ccccc4)cc3)ncnc2cc1OCCCN1CCOCC1`: 27.3 µM (active).

As for `COc1cc2c(Oc3ccc(-c4cnc(Nc5ccc(F)cc5)n(C)c4=O)cc3F)ccnc2cc1OCCCN1CCOCC1`, the Potency result was “inactive”. Take `Cn1cc(-c2[nH]c3cc(NC(=O)[C@H](N)C4CCCCC4)cc4c3c2C=NNC4=O)cn1`: the Potency is 7.69 µM (active). Regarding `COc1ccc2cc3[n+](cc2c1OC)CCc1cc2c(cc1-3)OCO2`, the Potency is 3.85 µM (active).

Consider `COc1ccc2c(c1)c(CC(=O)O)c(C)n2C(=O)c1ccc(Cl)cc1`, for which the Potency result is “inactive”. Same read-out and setting: the same measure for `Cc1ccc(C(N)=O)cc1Nc1nccc(-c2cn(C(C)C)c3cnccc23)n1`: 7.69 µM (active). `Cc1cnc(CNC(=O)c2c(=O)c3ccc(N4CCCN(C)CC4)nc3n3c2sc2ccccc23)cn1`: the activity change, negative = viability loss is -17.5% [at 10.6 µM].

As for `Cc1cnc(Nc2ccc(CN3CCOCC3)cc2)nc1Nc1cccc(S(=O)(=O)NC(C)(C)C)c1`, the Potency is 9.68 µM (active).

As to `CCN(CC)CCNC(=O)c1c(C)[nH]c(/C=C2\C(=O)Nc3ccc(F)cc32)c1C`, the Potency was 25.1 µM (active).

As for `Cc1ccc(C(=O)Nc2ccc(CN3CCN(C)CC3)c(C(F)(F)F)c2)cc1C#Cc1cnc2cccnn12`, the Potency was 27.3 µM (active).

In the case of `C=CC(=O)Nc1cccc(Oc2nc(Nc3ccc(N4CCN(C)CC4)cc3)ncc2Cl)c1`, the Potency is 24.3 µM (active). Turning to `NC(=O)Nc1cc(-c2cccc(F)c2)sc1C(=O)NC1CCCNC1` (stereo not drawn), the Potency is 1.22 µM (active). For the compound `O=C1N(c2ccccc2)c2ccccc2C1(Cc1ccncc1)Cc1ccncc1`, the Potency entry is “inactive”. Same read-out and setting: as for `CN(NC(=O)CC(=O)NN(C)C(=S)c1ccccc1)C(=S)c1ccccc1`, the figure is 0.109 µM (active); as for `CNC(=O)CN1CCC(Oc2cc3c(Nc4cccc(Cl)c4F)ncnc3cc2OC)CC1`, “inactive”. Still for that read-out and setting: as for `NC(=O)c1cnc(-c2ccc(C3(N)CCC3)cc2)c(-c2ccccc2)c1`, the figure is 30.6 µM (active); as for `Nc1ncnc2c1ncn2[C@@H]1O[C@H](CO)C[C@H]1O`, “inactive”.

With `CCn1c(-c2nonc2N)nc2c(C#CC(C)(C)O)ncc(OCC3CCCNC3)c21` (stereo not drawn), the Potency entry is “inactive”. On to `COc1cc2c(NC3CCN(C(C)C)CC3)nc(C3CCCCC3)nc2cc1OCCCN1CCCC1`, for which the Potency is 10.9 µM (active). Same read-out and setting: as for `C[C@@H](Oc1cc(-c2cnn(C3CCNCC3)c2)cnc1N)c1c(Cl)ccc(F)c1Cl`, the figure is 21.7 µM (active); as for `Cc1nc(Nc2n[nH]c3c2CN(C(=O)NC(CN(C)C)c2ccccc2)C3(C)C)c2sccc2n1` (stereo not drawn), 0.544 µM (active); as for `Cc1c(NC(=O)OCC2COCCN2)cn2ncnc(Nc3ccc4c(cnn4Cc4cccc(F)c4)c3)c12` (stereo not drawn), 30.6 µM (active). Same read-out and setting: the same measure for `CCCc1nn(C)c2c(=O)[nH]c(-c3cc(S(=O)(=O)N4CCN(C)CC4)ccc3OCC)nc12`: “inactive”; for `CC(Oc1ccc2[nH]nc(/C=C/c3cnn(CCO)c3)c2c1)c1c(Cl)cncc1Cl` (stereo not drawn): 6.85 µM (active); for `CN1C(=O)C(Cc2c[nH]c3ccccc23)NC1=S` (stereo not drawn): “inactive”. Take `CO[C@@]12[C@H](COC(N)=O)C3=C(C(=O)C(C)=C(N)C3=O)N1C[C@@H]1N[C@@H]12`: the Potency result is “inactive”. As to `CCc1nc(C(N)=O)c(Nc2ccc(N3CCC(N4CCN(C)CC4)CC3)c(OC)c2)nc1NC1CCOCC1`, the Potency entry was “inactive”. In the case of `Cn1cnc2c(F)c(Nc3ccc(Br)cc3F)c(C(=O)NOCCO)cc21`, the Potency entry is “inactive”.

The values are drawn from PubChem BioAssay AID1345085 (National Center for Advancing Translational Sciences (NCATS), 2018).
